CCT chaperon mod: modulators of cytosolic chaperonin (CCT/TRiC) activity; purified chaperonin ATPase assay, HTRF ADP detection, 30 min; activity change, % (test concentration not listed), hits read low; hit rate 0.3% among 360,000; in the data active means activity change below about -30%
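We incubate TRiC, 40 or 20 nM final, with library compounds at 76 uM and 10 uM ATP for 30 min at 37 °C. ADP formed is detected with Transcreener HTRF reagents after 30 min at room temperature.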
Sfp inh: inhibitors of Bacillus subtilis Sfp phosphopantetheinyl transferase; hit rate 3.5% among 310,000; Potency, µM, hits mostly inhibitors; Biochemical Sfp PPTase activity, qHTS;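 further: the enzyme is Sfp with the accession as filed and its product quenches rhodamine fluorescence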
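Step 1, compound plus 15 nM Sfp-PPTase, 15 min, room temperature. Step 2, add rhodamine-CoA (5 uM) and BHQ-2-YbbR (12.5 uM). Step 3, read 525/598 nm fluorescence at 0 and 30 min.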
PLK1 PBD block: PLK1 (human) polo-box domain binding inhibition | hit rate 2.8% among 360,000 | Potency, µM, actives largely listed as inhibitors | P53350 | AID 720504 | Plk1 PBD binding of FITC phosphopeptide, fluorescence polarization; further: series mostly up to about 57 µM; nearly all actives have a fitted effect of over 65% in size
G9a block: G9a (human) methyltransferase inhibition; hit rate 8.8% among 350,000; Potency, µM (series often up to 102 µM), hits mostly inhibitors; G9a H3K9 monomethylation, AlphaScreen, 2 h; Q96KQ7; further: nearly all actives have a fitted effect of over 75% in size
Target sequence (Q96KQ7 913-1193 limits assumed): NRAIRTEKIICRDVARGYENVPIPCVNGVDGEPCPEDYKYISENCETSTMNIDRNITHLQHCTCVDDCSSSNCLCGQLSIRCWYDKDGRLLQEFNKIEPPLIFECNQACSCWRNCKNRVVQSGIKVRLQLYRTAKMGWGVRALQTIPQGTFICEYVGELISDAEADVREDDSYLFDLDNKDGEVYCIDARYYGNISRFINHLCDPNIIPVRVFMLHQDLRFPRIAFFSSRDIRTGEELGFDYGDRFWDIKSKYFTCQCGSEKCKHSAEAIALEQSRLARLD
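Enzyme 20 nM + cpd, 15 min RT; add b-H3K9 pep 500 nM / SAM 20 uM; 2 h RT; anti-H3K9me1 Ab 0.5 ug/mL + SA donor / anti-rabbit acceptor beads 20 ug/mL each, 10 min; AlphaScreen read.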
VDR inh: inhibitors of human vitamin D receptor; P11473; VDR-SRC2-3 peptide fluorescence polarization, 2 h; Potency, µM, usual class: inhibitors; hit rate 0.93% among 400,000; AID 504847
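VDR–SRC2-3 interaction, FP format. Cmpds 23 nl via pintool, brief spin, 2 h ambient incubation.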
MmCpn inh: inhibitors of Methanococcus maripaludis chaperonin TRiC (MmCpn). Potency, µM (top dose mostly 76.9 µM), actives largely listed as inhibitors. purified Mm-Cpn ATPase, ADP Transcreener TR-FRET. hit rate 0.031% among 330,000; further: nearly all actives have a fitted effect of over 80% in size
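ATP (10 uM final) was added to archaeal chaperonin (25 nM final) after 10 min exposure to test compound at 37°C; after 30 min further incubation, ADP was detected by competitive TR-FRET.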
Numbers stand for hits; i = inactive; ? = inconclusive; nt = no result shown; ! = not active in a repeat; [ ] = remark or other dose. The list is not random: actives were taken first. Their share in the collection is about 10%. Unless noted, the call rests on the fitted dose curve; in most records, active means well fitted curve in the direction sought with a large enough effect; inconclusive means small, poorly fitted or top-dose-only effect, or another doubt; inactive means no such curve, though single readings can be large; an effect the other way counts as inactive or inconclusive.

SMILES	CCT chaperon mod	Sfp inh	PLK1 PBD block	G9a block	VDR inh	MmCpn inh
COc1ccc(NC(=O)c2c(NCc3cccc(F)c3)sc3c2CCC3)c(OC)c1	nt	nt	nt	?	i	nt
CC(C)CCNC(=O)c1cn(C)c2ccc(S(=O)(=O)N3CCOCC3)cc2c1=O	nt	nt	nt	i	i	nt
N/C(=N\OC(=O)COc1ccc2ccccc2c1Br)c1cccnc1	nt	i	nt	i	nt	i
N=C1/C(=C/c2ccc(-c3cccc(C(=O)O)c3)o2)C(=O)N=C2SC(CC(=O)N3CCOCC3)=NN12	i	i	30µM	?	i	i
O=C1NN(c2ccccc2)C(=O)/C1=C\c1ccc2c(c1)OCO2	i	i	26.7µM	50.1µM	i	i
Cc1nc(-c2cccc(S(=O)(=O)N3CCOCC3)c2)cs1	i	40µM	9.5µM	?	?	?
O=C(Nc1ccc(Cl)cc1C(=O)NCCN1CCOCC1)c1ccco1	i	i	i	i	i	i
O=C(NCCCCNC(=O)c1cccs1)c1cccs1	i	i	i	i	i	i
Cc1cccc(OCCCCn2nnc3sc4c(c3c2=O)CCC(C)C4)c1 (stereo unspecified)	nt	nt	nt	?	i	nt
CCS(=O)(=O)N1CCN(Cc2ccncc2)CC1	i	i	i	14µM	i	i
Cc1c(C(=O)N(C)CCC#N)oc2ccc(S(=O)(=O)N3CC(C)CC(C)C3)cc12 (stereo unspecified)	i	i	19µM	i	?	i
COc1ccc(C(=O)NCCc2sc(-c3ccc(Cl)cc3)nc2C)c(OC)c1	nt	nt	nt	i	i	nt
CCC(C)(C)n1nnnc1C(c1ccccc1)N1CCc2ccccc2C1 (stereo unspecified)	i	i	i	i[12.7 µM]	i	i
Cc1nn2c(C)c(C(=O)NCc3ccco3)cnc2c1-c1ccccc1	nt	nt	nt	i	i	nt
C=CCOc1ccc(CN(C)CC(O)COc2cccc3ccccc23)cc1 (stereo unspecified)	i	i	i	39.8µM	i	i
CCOc1ccccc1NC(=O)NCCn1c(=O)oc2ccc(C)cc21	nt	nt	nt	i	i	nt
COc1ccc(/C=C/C(=O)Nc2ccc3nc4c(c(Nc5ccccc5OC)c3c2)CCCC4)cc1	nt	nt	nt	7.94µM	i	nt
COC(=O)c1ccc(OCCCCN(C)Cc2ccccc2)cc1	i	i	i	10µM	i	i
Cc1ccccc1C(=O)Nc1ccc(OCc2cc(=O)n3cccc(C)c3n2)cc1	nt	nt	nt	i	i	nt
Cc1nc(N2CCN(Cc3ccc(Cl)cc3)CC2)c2oc3ccccc3c2n1	i	22µM	i	nt	i	i
CCCCCSc1nc2c(cnn2-c2ccccc2)c(=O)[nH]1	i	i	i	i	i	i
Cc1cccc(C)c1OCCCCN1CCCCC1	i	i	i	79µM	i	i
COc1ccc(N2CCN(C(=O)CCNS(=O)(=O)c3cccs3)CC2)cc1	i	i	i	25.1µM	i	i
Cc1cc(N2CCN(C)CC2)nc2ccc(NC(=S)NCc3cccs3)cc12	i	i	i	39.8µM	i	i
CCCCOc1ccc(C2OC34CCCCC3C(C#N)(C#N)C2(C#N)C(=N)O4)cc1 (stereo unspecified)	i	i	21µM	?	?	i
SMILES	CCT chaperon mod	Sfp inh	PLK1 PBD block	G9a block	VDR inh	MmCpn inh
CN(C)CCCN(C(=O)c1cc(-c2cccs2)nc2ccccc12)c1nc2ccc(F)cc2s1	i	50µM	i	?	i	i
CN(C)C(=O)NC(NC(=S)Nc1ccccc1)C(Cl)(Cl)Cl (stereo unspecified)	i	56.2µM	11.9µM	?	?	i
CCOc1cccc2sc(NC(=O)c3ccc(S(=O)(=O)N4CCCCC4C)cc3)nc12 (stereo unspecified)	nt	nt	nt	i	i	nt
Cc1noc(C)c1-c1cc(N(C)Cc2ccco2)ncn1	nt	56µM	nt	i[0.501 µM]	32µM	nt
O=C(c1ccccc1)N1CCN(Cc2ccccc2C(F)(F)F)CC1	i	?	i	?	?	i
COc1ccc(CN2CCNC(=O)C2CC(=O)N(C)Cc2nccs2)c(OC)c1 (stereo unspecified)	i	i	26.7µM	i	i	i
Cc1ccccc1-c1noc(CCC(=O)NCC2CCCO2)n1 (stereo unspecified)	i	i	i	12.6µM	i	i
CSc1ccc(CN2CCCCCC2)cc1	i	i	i	11µM	i	i
Cc1cc2n(n1)CCCN2C(=O)Nc1ccc(C)c(Cl)c1	nt	nt	nt	i	i	nt
CCn1ccc2cc(S(=O)(=O)N3CCC(C(=O)NCC(C)c4ccccc4)CC3)ccc21 (stereo unspecified)	nt	nt	nt	i	i	nt
Cc1cc(NC(=S)N(CCCN2CCN(C)CC2)Cc2ccco2)ccc1Cl	i	i	i	32µM	?	i
S=C1Cc2ccccc2N1	i	3.16µM	11.9µM	4.47µM	2.24µM	i
N#Cc1c2n(c(=O)[nH]c1=O)CCCCC2	i	i	i	i	i	i
COc1ccc(/C=C2\Sc3ccc(C(=O)NCCN4CCCCCC4)cc3N(C)C2=O)cc1	i	?	i	22µM	i	i
Cn1c(=O)n2n(c1=O)[C@H]1[C@H](O)[C@H]3O[C@@H]3/C(=N/OCc3ccccc3)[C@@H]1CC2	nt	i	nt	nt	nt	nt
COc1ccc(/C(N)=N/OC(=O)Cc2cccs2)cc1	i	i	i	i	i	i
COCCCn1c(=N)c(C(=O)NCc2ccco2)cc2c(=O)n3cccc(C)c3nc21	nt	nt	nt	i	i	nt
O=C(CCCN1C(=O)/C(=C/c2cccs2)SC1=S)Nc1ccccn1	i	?	19µM	?	i	i
Cc1cccc(NC(=O)C(=O)NCC(c2ccc3c(c2)OCO3)N2CCOCC2)c1C (stereo unspecified)	nt	nt	nt	i	i	nt
CC1=CC2=NC(=O)/C(=C\c3ccc(-c4cccc(Cl)c4)o3)C(=N)N2O1	i	i	i	i	i	i
N/C(=N\OC(=O)COc1ccc2ccccc2c1Br)c1ccccn1	i	56µM	i	i	i	i
Cc1oc2c(c1C(=O)N1CCC(C)CC1)C(=O)c1ccccc1C2=O	i	i	i	?	i	i
NC(N)=NC(=O)Cc1c(Cl)cccc1Cl	i	89.1µM!	i	12.6µM!	i	i
